Screening data (PubChem BioAssay)
A selection: hits, their analogues and other compounds. The true share with any hit is near 10%.
HEK cytotox: HEK 293 cell cytotoxicity | 6.6% of 94,000 active | HEK 293 viability, ATP luminescence (CellTiter-Glo), 48-72 h | Potency, µM (series often up to 115 µM), usual class: inhibitors; note: nearly all actives have a fitted effect of over 60% in size
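Luminescence from cellular ATP, measured with CellTiter-Glo, indicates HEK 293 viability. Cells plated at 250 cells/well are treated with compound for 48 or 72 hr at 37 degree Celsius before reagent addition.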
GPT2 inhibitor: GPT2 alanine aminotransferase inhibition; Recombinant GPT2, coupled pyruvate oxidase/HRP Amplex Red fluorescence; Potency, µM (series often up to 57.7 µM), hits mostly inhibitors; 0.25% of 100,000 active; note: nearly all actives have a fitted effect of over 60% in size
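Fluorescence read-out: pyruvate from GPT2 turnover coupled to pyruvate oxidase, HRP and Amplex Red (0.2mM ThPP, 0.2U/mL PO and HRP, 50uM Amplex final). Substrates 250uM a-KG, 2mM L-alanine; enzyme 10ng/uL; 30 min RT.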
FLuc inh-1: blocks purified firefly luciferase enzyme activity. 2.5% of 76,000 active. AID 1347043. Potency, µM (top dose mostly 115 µM), usual class: inhibitors. purified P. pyralis luciferase, luminescence, biochemical; note: nearly all actives have a fitted effect of over 65% in size
Target sequence (P08659 whole entry, looked up): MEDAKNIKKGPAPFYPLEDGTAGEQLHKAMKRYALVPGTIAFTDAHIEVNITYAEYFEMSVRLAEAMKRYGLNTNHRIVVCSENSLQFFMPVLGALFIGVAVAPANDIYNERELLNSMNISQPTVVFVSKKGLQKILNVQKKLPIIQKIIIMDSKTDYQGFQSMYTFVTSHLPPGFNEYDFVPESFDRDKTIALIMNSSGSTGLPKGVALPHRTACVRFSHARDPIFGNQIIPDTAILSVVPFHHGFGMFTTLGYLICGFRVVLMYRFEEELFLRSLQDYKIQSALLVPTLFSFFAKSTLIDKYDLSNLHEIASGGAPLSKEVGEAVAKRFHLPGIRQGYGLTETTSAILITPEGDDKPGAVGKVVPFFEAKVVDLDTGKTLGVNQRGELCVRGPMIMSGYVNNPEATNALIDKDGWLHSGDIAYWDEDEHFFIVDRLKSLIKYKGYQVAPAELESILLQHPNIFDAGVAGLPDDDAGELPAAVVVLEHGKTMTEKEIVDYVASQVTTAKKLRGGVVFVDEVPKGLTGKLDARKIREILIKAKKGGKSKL
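Inhibitors were tested against purified firefly luciferase in a biochemical, low-substrate format (both substrates at 10uM) and luminescence measured with a CCD imager.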
NIH3T3 tox: NIH 3T3 cell cytotoxicity | NIH 3T3 viability, CellTiter-Glo ATP luminescence, 48-72 h | Potency, µM (top dose mostly 96.7 µM), hits mostly inhibitors | 4.3% of 94,000 active | AID 1345082; note: nearly all actives have a fitted effect of over 55% in size
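Cytotoxicity was measured by CellTiter-Glo ATP luminescence after 48 or 72 h compound exposure at 37 °C. Mouse NIH 3T3 fibroblasts were seeded at 400 cells/well and dosed by 23 nL pin transfer.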
NPR1 antag: antagonists of human natriuretic peptide receptor Npr1. P16066. HEK293 hNpr1 GloSensor cGMP, ANP-stimulated luminescence. Potency, µM (series often up to 46.3 µM), most hits filed as inhibitors. 1.6% of 76,000 active; calls by dose curve; note: nearly all actives have a fitted effect of over 60% in size
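HEK293 cells stably expressing human Npr1 and cGMP GloSensor pGS-40F, loaded 2 h with 2% GloSensor reagent, given compound 30 min at room temperature. Luminescence read before and 20 min after 0.1 nM hNppA.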
FLuc SDR -ATP: binders stabilizing firefly luciferase, without ATP; Potency, µM (series often up to 32.7 µM), actives largely listed as activators; 7.8% of 1,300 active; shares compounds with FLuc inh-1; Purified FLuc-C-HiBiT, Nano-Glo HiBiT luminescence, no ATP; note: nearly all actives have a fitted effect of over 55% in size
FLuc SDR ATP: firefly luciferase binding stabilization, ATP added | shares compounds with FLuc inh-1 | purified FLuc-C-HiBiT + ATP, HiBiT complementation luminescence | Potency, µM (top dose mostly 32.7 µM), most hits filed as activators | 8.7% of 1,300 active;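 note: signal reports ligand binding via conformational change of the enzyme rather than luciferase catalysis; nearly all actives have a fitted effect of over 55% in size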
FLuc inh-2: firefly luciferase enzyme inhibition | shares compounds with FLuc inh-1 | purified FLuc-C-HiBiT enzyme, luciferin luminescence | Potency, µM (doses to about 32.7 µM), most hits filed as inhibitors | 42% of 1,300 active; note: nearly all actives have a fitted effect of over 70% in size
Of the large screens only hits and unclear results are named; the others gave an inactive call (follow-up assays come after a bar, where shown). Unless noted, calls come from the whole dose curve; as a rule, active = well fitted curve in the direction sought with a large enough effect; inconclusive = small, poorly fitted or top-dose-only effect, or another doubt; inactive = no such curve, though single readings can be large; an effect the other way counts as inactive or inconclusive.

Cc1ccc(-c2nc(C(=O)N3CCN(c4cc(C)ccc4C)CC3)no2)cc1	HEK cytotox inconclusive, NIH3T3 tox inconclusive
O=C(c1cc(-c2ccc(F)cc2)nc2ccccc12)N1CCC(Cc2nncn2CC2CC2)CC1	HEK cytotox 45µM, FLuc inh-1 13µM, NIH3T3 tox inconclusive | FLuc SDR -ATP inconclusive | FLuc SDR ATP inactive | FLuc inh-2 8.8µM
O=C(Nc1ccc(F)c(Cl)c1)C1CCN(C(=O)c2ncn3c2COC(c2ccccc2)C3)CC1 (stereo unspecified)	FLuc inh-1 1.78µM, NPR1 antag inconclusive | FLuc SDR -ATP inactive | FLuc SDR ATP 0.7µM | FLuc inh-2 0.989µM
CNC(=O)c1cccc2c1CCN2C(=O)Nc1ccc(C)cc1	FLuc inh-1 0.4µM, NIH3T3 tox inconclusive, NPR1 antag 6.3µM | FLuc SDR -ATP 11µM | FLuc SDR ATP 0.44µM | FLuc inh-2 0.35µM
COc1ccc(-n2c(=O)[nH]c3cccnc32)cc1	none
O=C(O)c1cccc(-c2noc(-c3ccc(C(F)(F)F)cc3)n2)c1	none (no result: HEK cytotox, GPT2 inhibitor, FLuc inh-1, NIH3T3 tox, NPR1 antag) | FLuc SDR -ATP 7µM | FLuc SDR ATP 0.0062µM | FLuc inh-2 0.0035µM
CCOc1ccc(-n2nc(CO)c(C(=O)NCc3ccccn3)n2)cc1	none (no result: HEK cytotox, GPT2 inhibitor, FLuc inh-1, NIH3T3 tox, NPR1 antag) | FLuc SDR -ATP inactive | FLuc SDR ATP inactive | FLuc inh-2 inconclusive
CN(C)c1cccc(-c2ncc3c(n2)OCCN(c2ccccc2)C3=O)c1	HEK cytotox inconclusive, FLuc inh-1 1.6µM, NIH3T3 tox inconclusive | FLuc SDR -ATP inconclusive | FLuc SDR ATP inconclusive | FLuc inh-2 13µM
Cc1ccc2nc([C@H]3CCN(C4CCC4)C3)[nH]c2c1	HEK cytotox inconclusive, FLuc inh-1 inconclusive, NIH3T3 tox inconclusive, NPR1 antag inconclusive
Cc1cncc(C(=O)N2CCOc3c(O)cc(-c4nc5ccccc5s4)cc3C2)c1	HEK cytotox 39.8µM, FLuc inh-1 inconclusive, NIH3T3 tox inconclusive | FLuc SDR -ATP inactive | FLuc SDR ATP inactive | FLuc inh-2 inactive
O=[S+]([O-])(c1cccc(C(F)(F)F)c1)N1CCC2(CCN(Cc3cccs3)c3ccccc3O2)CC1	HEK cytotox inconclusive, NIH3T3 tox inconclusive
Cc1ccc(-c2cc3c(ccn3CC3CCN([S+](C)(=O)[O-])CC3)c(N3CCOCC3)n2)cn1	NIH3T3 tox inconclusive
O=C(c1[nH]nc2c1CCc1ccccc1-2)N1CCC(c2noc(-c3ccncc3)n2)C1 (stereo unspecified)	HEK cytotox inconclusive
COCC(=O)NC1CCCN(Cc2ccc(-c3cc(C)cc(C)c3)cc2)C1 (stereo unspecified)	HEK cytotox inconclusive, NIH3T3 tox inconclusive (no result: FLuc inh-1, NPR1 antag)
CC1(c2cccnc2)N(CCOc2ccccc2)C(=O)OC12CCN(C(=O)Cc1cccc(F)c1)CC2 (stereo unspecified)	NIH3T3 tox inconclusive
CCOc1ccc(-n2nc(CO)c(C(=O)NCc3cccc(OC)c3)n2)cc1	none (no result: HEK cytotox, GPT2 inhibitor, FLuc inh-1, NIH3T3 tox, NPR1 antag) | FLuc SDR -ATP inactive | FLuc SDR ATP inactive | FLuc inh-2 inconclusive
Cc1ccc(C)n1-c1ccc(C(=O)N2CCC3(CCC(=O)N(CC4CC4)CC3)CC2)cc1	HEK cytotox inconclusive, NIH3T3 tox inconclusive (no result: FLuc inh-1, NPR1 antag)
COC1CN(c2cccc(F)c2)C12CCN(C(=O)c1ccncc1)CC2 (stereo unspecified)	none
Cc1ccc(-n2nc(C)c([C@@H]3C=C[C@@H](NC(=O)NC(C)C)C3)c2C)cc1Cl	HEK cytotox inconclusive, FLuc inh-1 3.5µM, NIH3T3 tox 63µM, NPR1 antag 16µM | FLuc SDR -ATP inactive | FLuc SDR ATP inconclusive | FLuc inh-2 14µM
O=c1n(CCCN2CCN([S+](=O)([O-])c3cccs3)CC2)nc2n1CCCC2	none (no result: GPT2 inhibitor, FLuc inh-1, NPR1 antag)
Cc1ccc(-c2cc(C(=O)N3CCC(Cc4nncn4CC4CC4)CC3)c3ccccc3n2)cc1C	HEK cytotox inconclusive, FLuc inh-1 1.6µM, NIH3T3 tox 20µM, NPR1 antag inconclusive | FLuc SDR -ATP 12µM | FLuc SDR ATP inconclusive | FLuc inh-2 2µM
Cc1ccc(S(=O)(=O)N2CCC(CCC(=O)NC3CC3)CC2)cc1	NIH3T3 tox inconclusive
O=C(c1ccc(F)cc1)N1CCC(C(=O)N2CCC(N3CCOCC3=O)CC2)CC1	none (no result: FLuc inh-1, NPR1 antag)
Cc1cnc(CCNC(=O)Nc2ccc3c(c2)OCCO3)n1C1CC1	FLuc inh-1 6.3µM | FLuc SDR -ATP inactive | FLuc SDR ATP inactive | FLuc inh-2 inconclusive
